Source: article PMC5700166

How the values were obtained:
[1] = biological target: T1, GST-Nv-NF-kB (Ser allele) (Nematostella vectensis, UniProt A7UNT2 2-411); test: protein-binding microarray (PBM); PBM: ~300 nM protein, 6 mM HEPES pH 7.8, 80 mM KCl, 0.5 mM EDTA, 0.5 mM EGTA, 6% glycerol, 35 ng/ul poly-dIdC, 1% milk, 1 h, room temperature; Ap Aiptasia and Nv Nematostella (sea anemones) / Co Capsaspora / Aq Amphimedon (sponge) / Dm Drosophila / Hu human; RHD is the Rel homology domain; high values mean tight binding; conditions: dsDNA, one strand shown
T1 sequence: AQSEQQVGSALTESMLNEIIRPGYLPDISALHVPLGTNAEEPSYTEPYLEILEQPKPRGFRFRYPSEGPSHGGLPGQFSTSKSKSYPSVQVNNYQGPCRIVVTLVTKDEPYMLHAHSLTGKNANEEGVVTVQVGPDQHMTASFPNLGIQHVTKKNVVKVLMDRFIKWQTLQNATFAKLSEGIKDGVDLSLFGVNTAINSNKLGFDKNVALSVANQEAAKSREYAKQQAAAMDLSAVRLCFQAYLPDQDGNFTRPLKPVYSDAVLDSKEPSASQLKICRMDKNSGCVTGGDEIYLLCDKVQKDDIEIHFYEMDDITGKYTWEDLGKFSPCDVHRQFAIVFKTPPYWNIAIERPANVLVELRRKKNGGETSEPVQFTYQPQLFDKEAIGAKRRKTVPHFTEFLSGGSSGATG

GST-Hu-p50 = GST-Hu-p50 (Homo sapiens, UniProt P19838 7-356); test: as above; conditions: dsDNA, one strand shown
Chain of GST-Hu-p50 (P19838 7-356): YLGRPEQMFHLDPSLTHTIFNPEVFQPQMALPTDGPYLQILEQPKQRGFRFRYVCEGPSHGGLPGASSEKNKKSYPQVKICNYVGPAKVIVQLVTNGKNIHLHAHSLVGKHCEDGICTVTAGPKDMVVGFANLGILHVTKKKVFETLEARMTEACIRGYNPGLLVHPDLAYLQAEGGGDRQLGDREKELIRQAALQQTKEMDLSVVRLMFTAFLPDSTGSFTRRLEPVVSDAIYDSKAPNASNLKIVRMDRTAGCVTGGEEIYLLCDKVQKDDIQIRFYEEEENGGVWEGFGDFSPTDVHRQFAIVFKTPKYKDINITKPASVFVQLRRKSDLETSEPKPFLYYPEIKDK

Sequence | binding signal [1] | binding signal (GST-Hu-p50)
CCGATTAACATCACGGGTTTCCCTGATGTTAATCGGGTCTTGATTCGCTTGACGCTGCTG | 4.88 z-score | 3.17 z-score
CCGATTAACATCAGGAATTCACCTGATGTTAATCGGGTCTTGATTCGCTTGACGCTGCTG | 2.04 z-score | 3.81 z-score
CCGATTAACATCAACGGGAATTCTGATGTTAATCGGGTCTTGATTCGCTTGACGCTGCTG | 5.37 z-score | 3.82 z-score
CCGATTAACATCAGAGTCCCCCCTGATGTTAATCGGGTCTTGATTCGCTTGACGCTGCTG | 5.12 z-score | 5.06 z-score
CCGATTAACATCACCGCCCCACGTGATGTTAATCGGGTCTTGATTCGCTTGACGCTGCTG | 1.37 z-score | 2.36 z-score
CCGATTAACATCAGGGGGGGTGATGATGTTAATCGGGTCTTGATTCGCTTGACGCTGCTG | 3.98 z-score | 4.13 z-score
CCGATTAACATCACGTATTTCCCTGATGTTAATCGGGTCTTGATTCGCTTGACGCTGCTG | 4.49 z-score | 3.02 z-score
CCGATTAACATCAGGGAAACTCATGATGTTAATCGGGTCTTGATTCGCTTGACGCTGCTG | 4.62 z-score | 3.13 z-score
CCGATTAACATCAGGGGTTACCCTGATGTTAATCGGGTCTTGATTCGCTTGACGCTGCTG | 4.21 z-score | 3.9 z-score
CCGATTAACATCAAGGGAATACCTGATGTTAATCGGGTCTTGATTCGCTTGACGCTGCTG | 4.14 z-score | 2.34 z-score
CCGATTAACATCAAGGGTTTTCCTGATGTTAATCGGGTCTTGATTCGCTTGACGCTGCTG | 2.41 z-score | 2.92 z-score
CCGATTAACATCAGGTTTTCCCATGATGTTAATCGGGTCTTGATTCGCTTGACGCTGCTG | 5.41 z-score | 3.27 z-score
